In PubChem BioAssay (EPA / NIEHS):
Records with an inconclusive call do not appear. The source made the active and inactive calls. How the source made its calls, unless noted: active means hit-call score of the fitted dose curve at least 0.9, where 1 is the maximum; inconclusive means response in the unintended direction; inactive means score below 0.9.

Key:
[1] = TOX21_p53_BLA_p2_viability: Viability Assessment in the Tox21 HCT-116 p53 Agonism Beta-lactamase Assay, Phase 2 (AID 2283591);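 further: compound exposure lasted 16 h at 37 °C; actives lower the ATP signal meaning cytotoxicity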
Method in brief: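 HCT116 p53-bla cells, 4000/well, dosed after 5 h plating (217-fold dilution of DMSO stocks) and incubated 16 h at 37C. Viability taken as cellular ATP by CellTiter-Glo luminescence after 30 min RT; signal loss marks cytotoxicity.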

[2] = target: Cellular tumor antigen p53 (Homo sapiens) (UniProt P04637); assay: TOX21_p53_BLA_p2_ratio: Tox21 HCT-116 p53 Agonism Beta-lactamase Assay, Ratio, Phase 2 (AID 2283592)
Method in brief: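 Read-out is the blue/green (460/530 nm, 405 nm excitation) ratio after 2 h CCF4-AM loading, fitted as gain versus DMSO. Compounds, pinned at 217-fold dilution from DMSO stocks, stayed 16 h on HCT-116 beta-lactamase reporter cells seeded 5 h earlier.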

[3] = TOX21_p53_BLA_p3_viability: Viability Assessment in the Tox21 HCT-116 p53 Agonism Beta-lactamase Assay, Phase 3 (AID 2283593);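 further: cells exposed to compound for 16 h before reading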
Method in brief: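 HCT116 cells, 4000/well, dosed 5 h after plating by pin transfer (217-fold dilution from DMSO stock) and incubated 16 h at 37C, 5% CO2. Viability read as ATP luminescence with CellTiter-Glo after 30 min at room temperature.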

[4] = target: Cellular tumor antigen p53 (Homo sapiens) (UniProt P04637); assay: TOX21_p53_BLA_p3_ratio: Tox21 HCT-116 p53 Agonism Beta-lactamase Assay, Ratio, Phase 3 (AID 2283596)
Method in brief: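 Cells were seeded at 4000/well, rested 5 h at 37C, then dosed with DMSO compound solutions (217-fold dilution) for 16 h. CCF4-AM substrate was loaded for 2 h at room temperature, and the 460/530 nm emission ratio was fitted for gain of signal versus DMSO.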

[5] = TOX21_p53_BLA_p4_viability: Viability Assessment in the Tox21 HCT-116 p53 Agonism Beta-lactamase Assay, Phase 4 (AID 2283597);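 further: hits lower the luminescence signal meaning cytotoxicity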
Method in brief: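 Cytotoxicity as reduced cellular ATP (CellTiter-Glo luminescence, 30 min room temperature), measured in the same wells following the CCF4 FRET p53 reading. Human HCT-116 cells received compounds in DMSO (217-fold dilution) for 16 h.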

[6] = target: Cellular tumor antigen p53 (Homo sapiens) (UniProt P04637); assay: TOX21_p53_BLA_p5_ratio: Tox21 HCT-116 p53 Agonism Beta-lactamase Assay, Ratio, Phase 5 (AID 2283599)
Method in brief: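 HCT-116 p53-bla cells (4000/well) plated 5 h, dosed with compound (217-fold DMSO dilution) for 16 h at 37 C; CCF4-AM substrate 2 h at room temperature. Activity is the 460/530 nm emission ratio (405 nm excitation), fitted in gain-of-signal direction versus DMSO.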

[7] = target: Cellular tumor antigen p53 (Homo sapiens) (UniProt P04637); assay: TOX21_p53_BLA_p4_ratio: Tox21 HCT-116 p53 Agonism Beta-lactamase Assay, Ratio, Phase 4 (AID 2283601)
Method in brief: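 HCT-116 p53 beta-lactamase reporter cells (4000/well) preincubated 5 h, then compound (217-fold dilution of DMSO stock) for 16 h at 37C. CCF4-AM substrate added 2 h at room temperature; 460/530 nm emission ratio fitted upward versus DMSO.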

[8] = TOX21_p53_BLA_p5_viability: Viability Assessment in the Tox21 HCT-116 p53 Agonism Beta-lactamase Assay, Phase 5 (AID 2283600)
Method in brief: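 Viability came from CellTiter-Glo ATP luminescence, read after 30 min at room temperature. Before this, HCT-116 p53-bla cells (4000/well) had 16 hours of compound exposure at 37C, with DMSO stocks diluted 217-fold on transfer.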

[9] = CCTE_Harrill_HTTr_Viability_MCF7: CCTE's 6-hour Cell Viability Assessment for the High-Throughput Transcriptomics (HTTr) Platform, in MCF-7 cells cultured in DMEM + 10% fetal bovine serum, Harrill Lab (AID 2284010; active means hit-call score of the fitted dose curve at least 0.9, where 1 is the maximum; inactive means score below 0.9)
Method in brief: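 PI exclusion, high-content imaging; 8-pt dilution series, 6 h exposure; bidirectional fit vs DMSO (neg. ctrl/baseline); gain of signal = loss of membrane integrity.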

[10] = CCTE_Harrill_HTTr_Apoptosis_MCF7: CCTE's 6-hour Apoptosis Assessment for the High-Throughput Transcriptomics (HTTr) Platform, in MCF-7 cells cultured in DMEM + 10% fetal bovine serum, Harrill Lab (AID 2284011; active means hit-call score of the fitted dose curve at least 0.9, where 1 is the maximum; inactive means score below 0.9)
Method in brief: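 High-content imaging of CellEvent Caspase 3/7 Green signal follows a six-hour exposure, with eight concentrations per chemical. MCF-7 cells grown in DMEM plus 10% fetal bovine serum; activity fitted in both directions against DMSO.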

[11] = CCTE_Harrill_HTTr_CellCount_MCF7: CCTE's Cell Proliferation Assessment for the High-Throughput Transcriptomics (HTTr) Platform, Harrill Lab (AID 2284012);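 further: count of Hoechst-stained nuclei per well by high-content imaging in MCF-7 cells; cells exposed to compound for six hours; intended direction is loss of nuclei count meaning fewer cells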
Method in brief: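 Readout: Hoechst nuclear count by high-content imaging. MCF-7, 8-point dilution series, 6 h exposure. Bidirectional fit vs DMSO baseline.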

[12] = ACEA_ER_AUC_viability: ACEA Biosciences xCELLigence Real-Time Cell Analysis on Estrogen Receptor Agonism for Viability (AID 2283782);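 further: hit means loss of impedance signal meaning reduced cell growth or viability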
Method in brief: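 Read-out: real-time electrical impedance (RT-CES) area under curve, loss of signal taken as reduced viability, normalized to DMSO baseline. T-47D cells, charcoal-stripped serum medium, compounds up to 100 uM final, continuous exposure, 80 h.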

Measured: AC50

Sequence of Cellular tumor antigen p53 (Homo sapiens) (P04637 whole entry, looked up): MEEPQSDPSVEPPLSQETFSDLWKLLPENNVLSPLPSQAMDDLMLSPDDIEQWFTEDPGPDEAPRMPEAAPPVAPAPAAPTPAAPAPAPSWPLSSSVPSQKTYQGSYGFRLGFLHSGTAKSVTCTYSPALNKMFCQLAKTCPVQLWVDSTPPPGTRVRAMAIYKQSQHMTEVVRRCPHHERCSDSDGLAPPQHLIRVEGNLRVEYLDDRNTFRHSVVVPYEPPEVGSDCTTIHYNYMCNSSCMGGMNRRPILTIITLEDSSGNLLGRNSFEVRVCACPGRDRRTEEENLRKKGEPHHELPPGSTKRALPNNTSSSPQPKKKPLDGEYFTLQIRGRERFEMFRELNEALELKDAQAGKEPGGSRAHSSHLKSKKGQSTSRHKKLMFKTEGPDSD

CCC(Oc1ccccc1)C(=O)N[C@@H]1C(=O)N2[C@@H]1SC(C)(C)[C@@H]2C(=O)O (some centres not stated)
inactive: [1] | [2] | [3] | [4] | [5] | [6] | [7]

O=Cc1cc2ccccc2o1
inactive: [1] | [2] | [3] | [4] | [5] | [6] | [7]

CC(C(=O)O)c1ccc(-c2ccccc2)c(F)c1 (configuration not stated)
not listed: [6] | [12]
inactive: all other assays above

O=C[C@H](O)[C@@H](O)[C@@H](O)[C@H](O)CO
inactive: [1] | [2] | [3] | [4] | [5] | [8] | [7]

CC1(C)S[C@@H]2[C@H](NC(=O)[C@H](N)c3ccccc3)C(=O)N2[C@H]1C(=O)OCOC(=O)[C@@H]1N2C(=O)C[C@H]2S(=O)(=O)C1(C)C
inactive: [1] | [2] | [3] | [4] | [5] | [8] | [7]

CC1=C[C@H](O)CC(C)(C)[C@H]1/C=C/C(C)=C/C=C/C(C)=C/C=C/C=C(C)/C=C/C=C(C)/C=C/C1=C(C)C[C@@H](O)CC1(C)C
active: [4] 39.9 µM | [5] 35.3 µM | [8] 43 µM | [7] 34.8 µM
inactive: [1] | [2] | [3]

CN(C/C=C/C#CC(C)(C)C)Cc1cccc2ccccc12
inactive: [1] | [2] | [3] | [4] | [5] | [8] | [7]

CCCCN(CCCC)CC(O)c1cc(Cl)cc2c1-c1ccc(Cl)cc1/C2=C/c1ccc(Cl)cc1 (configuration not stated)
inactive: [1] | [2] | [3] | [4] | [5] | [8] | [7]

C=C[C@]1(C)C[C@@H](OC(=O)CSC(C)(C)CNC(=O)[C@H](N)C(C)C)[C@]2(C)[C@H](C)CC[C@]3(CCC(=O)[C@H]32)[C@@H](C)[C@@H]1O
inactive: [1] | [2] | [3] | [4] | [5] | [8] | [7]

CN[C@@H]1[C@H](O)[C@H](NC)[C@H]2O[C@@]3(O)C(=O)C[C@@H](C)O[C@H]3O[C@@H]2[C@H]1O
inactive: [1] | [2] | [3] | [4] | [5] | [8] | [7]

O=C(O)CCCCCCCCCCCBr
inactive: [1] | [2] | [3] | [4] | [5] | [8] | [7]

CNC(=O)CN(CCN(CCN(CC(=O)[O-])CC(=O)NC)CC(=O)[O-])CC(=O)[O-].O.[Gd+3]
inactive: [1] | [2] | [3] | [4] | [5] | [8] | [7]

Cc1ncc(CSSCc2cnc(C)c(O)c2CO)c(CO)c1O
inactive: [1] | [2] | [3] | [4] | [5] | [8] | [7]

CC1(C)CC(N)CC(C)(C)N1
not listed: [6] | [9] | [10] | [11]
inactive: all other assays above
